14 molecules from PubChem BioAssay (Tox21) can be followed below.

Unmarked numbers belong to inactive results. Inconclusive results are not listed. Activity calls are given as the source filed them. Unless noted, the call rests on the fitted dose curve; in most records, active means well fitted curve in the direction sought with a large enough effect in the repeat runs; inconclusive means weak or mixed curves; inactive means no such curve, though single readings can be large; an effect the other way counts as inactive or inconclusive.

Assay [1] can be described thus: qHTS assay to identify small molecule antagonists of the androgen receptor (AR) signaling pathway using the MDA cell line in the presence of 0.5 nM R1881 - cell viability counter screen (AID 1259242). Further: nearly all actives have a fitted effect of over 45% in size. Summed up: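 Counter screen for cytotoxicity run in the same wells as the AR antagonist reporter screen: MDA-kb2 cells were treated 16 hr with test compounds and 0.5 nM R1881, then live-cell protease activity was measured by fluorescence.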
On the technique in general: Quantitative high-throughput screening tests each substance at several concentrations.

Assay [2] in a line: qHTS assay to identify small molecule HDAC inhibitors (AID 1259364). Further: top concentration of the series differs between compounds; nearly all actives have a fitted effect of over 45% in size. In short, it runs like this: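 Luminescence from a cell-permeant luminogenic class I/II HDAC substrate reports endogenous deacetylase activity in intact HCT-116 cells treated with compounds for 2 h.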
Assay [3] is described as follows: qHTS assay to identify small molecule HDAC inhibitors - cell viability counter screen (AID 1259365). Further: series mostly up to about 92 µM; nearly all actives have a fitted effect of over 50% in size. In short, it runs like this: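 To flag cytotoxic hits, 1,500 wild-type HCT-116 cells per well, plated the day before, receive test compounds for 2hr at 37 C before CellTiter-Glo reagent and a luminescence read.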
A short description of assay [4]: qHTS assay to identify small molecule agonists of the sonic hedgehog signaling (Shh) pathway - cell viability counter screen (AID 1259366). Further: nearly all actives have a fitted effect of over 50% in size. Further: potency means the concentration at half of the fitted maximal effect. Summed up: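 Fluorescence from CellTiter-Fluor reports live cells in this counter screen. NIH/3T3-derived Gli1-Luc reporter cells receive test compounds for 24hr at 37C; reagent goes in at 23hr.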
A short description of assay [5]: qHTS assay to identify small molecule antagonists of the sonic hedgehog signaling (Shh) pathway - cell viability counter screen (AID 1259367). Further: nearly all actives have a fitted effect of over 55% in size. Further: potency means the concentration at half of the fitted maximal effect. Summed up:
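NIH/3T3-derived Gli1-Luc reporter cells (2,000 per well) rested 4 hr at 37 C, then received DMSO compounds plus conditioned medium. After 23 hr of treatment, CellTiter-Fluor was added for 1 hr at 37C and fluorescence read.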

The nature of assay [6]: qHTS assay to identify small molecule agonists of the sonic hedgehog signaling (Shh) pathway (AID 1259368; calls by dose curve;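 further: NIH/3T3-derived 3T3Gli1-Luc cells carrying a stable Gli1-driven firefly luciferase reporter; series mostly up to about 92 µM; nearly all actives have a fitted effect of over 15% in size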). In short, it runs like this: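 3T3Gli1-Luc (NIH/3T3 clone, stable Gli1-Luc); 4 hr pre-incubation, then cpd in DMSO 24 hr, 37 C/5% CO2; luciferase reagent 30 min RT; luminescence.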
Assay [7] in a line: qHTS assay to identify small molecule antagonists of the sonic hedgehog signaling (Shh) pathway (AID 1259369; calls by dose curve; further: nearly all actives have a fitted effect of over 45% in size; further: potency means the concentration at half of the fitted maximal effect). In short, it runs like this: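 3T3Gli1-Luc, conditioned-medium-stimulated, 24hr cpd, 37C/5% CO2; Gli1-driven firefly Luc luminescence after 30min RT with luciferase reagent. Cells plated 4hr before cpd.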
The target of assay [8] is Estrogen receptor beta (Homo sapiens) (UniProt Q92731). Nature of the assay: qHTS assay to identify small molecule antagonists of the estrogen receptor beta (ER-beta) signaling pathway (AID 1259378; active means well fitted inhibition curve with a large enough effect in the signal ratio in the repeat runs, not every such curve was filed as active; the % refers to the signal ratio; further: potency means the concentration at half of the fitted maximal effect). In short, it runs like this: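 ER-beta-UAS-bla HEK293T (GripTite) cells in 2% charcoal-stripped FBS medium were preincubated 6 hr at 37C, dosed with compound, then stimulated with 1 nM E2 (final) for 16 hr; beta-lactamase reporter read by B/G FRET fluorescence after 2 hr substrate loading.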
Estrogen receptor beta (Homo sapiens), sequence (Q92731 whole entry, looked up): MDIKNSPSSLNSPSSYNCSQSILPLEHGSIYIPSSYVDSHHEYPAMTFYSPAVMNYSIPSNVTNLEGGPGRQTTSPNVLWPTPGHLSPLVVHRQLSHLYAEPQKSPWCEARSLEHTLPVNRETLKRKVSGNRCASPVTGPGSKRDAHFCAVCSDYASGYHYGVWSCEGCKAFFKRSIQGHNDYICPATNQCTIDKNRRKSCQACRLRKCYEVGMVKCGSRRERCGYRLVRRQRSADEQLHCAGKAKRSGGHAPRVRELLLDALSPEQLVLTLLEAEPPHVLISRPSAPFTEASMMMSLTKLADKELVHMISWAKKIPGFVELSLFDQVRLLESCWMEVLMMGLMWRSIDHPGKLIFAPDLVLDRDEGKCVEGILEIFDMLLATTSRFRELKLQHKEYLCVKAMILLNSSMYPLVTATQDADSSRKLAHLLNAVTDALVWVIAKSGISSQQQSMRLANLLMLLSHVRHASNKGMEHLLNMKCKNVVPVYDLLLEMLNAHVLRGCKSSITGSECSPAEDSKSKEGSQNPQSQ

Assay [9] can be described thus: qHTS assay to identify small molecule agonists of the androgen receptor (AR) signaling pathway in the presence of an antagonist - cell viability counter screen (AID 1259379).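 Further: MDA-kb2 human breast cancer cells carrying an MMTV luciferase reporter; series mostly up to about 92 µM; nearly all actives have a fitted effect of over 25% in size.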 In short, it runs like this:
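Cells: MDA-kb2 (MMTV-luc, AR and GR elements), 3,000/well, 5 hr settle. Added: nilutamide 3.0uM final, then compounds (15 conc.). Incubation: 16 hr, 37C, no CO2. Read-out: CellTiter-Fluor, 1 hr, fluorescence.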

Assay [10] in a line: qHTS assay to identify small molecule agonists of the estrogen receptor beta (ER-beta) signaling pathway - cell viability counter screen (AID 1259380). Further: nearly all actives have a fitted effect of over 30% in size. Further: potency means the concentration at half of the fitted maximal effect. Summed up: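 HEK293T ER-beta-UAS-bla; 2% CS-FBS; 6 hr pre-plate, 16 hr cpd at 37C/5% CO2; LiveBLAzer read first, then CellTiter-Glo 30 min RT, luminescence.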
A short description of assay [11]: qHTS assay to identify small molecule antagonists of the estrogen receptor beta (ER-beta) signaling pathway - cell viability counter screen (AID 1259382). Further: series mostly up to about 92 µM; nearly all actives have a fitted effect of over 55% in size. Summed up:
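Cells: ER-beta-UAS-bla HEK293T, 2,000/well, 2% CS-FBS, 6 hr settle. Cpd + E2 (1nM final), 16 hr, 37C/5% CO2. Bla FRET substrate 2 hr RT, then CellTiter-Glo 30 min RT, luminescence.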

Assay [12] can be described thus: qHTS assay to identify small molecule agonists or antagonists of the thyroid stimulating hormone receptor (TSHR) signaling pathway - wild type cell line counter screen (AID 1259384; calls by dose curve). In short, it runs like this:
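Wild-type HEK293 cells were plated 18 h at 37 C/5% CO2, pin-dosed with compound plus Ro20-1724 medium, held 30 min at room temperature, then given cAMP-d2 and anti-cAMP-cryptate; fluorescence was read after 1 h. Fifteen concentrations, triplicate.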

Assay [13] has as its target Thyrotropin receptor (Homo sapiens) (UniProt P16473). Nature of the assay: qHTS assay to identify small molecule antagonists of the thyroid stimulating hormone receptor (TSHR) signaling pathway (AID 1259385; calls by dose curve; further: nearly all actives have a fitted effect of over 20% in size). Summed up: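 TSHR-HEK293 cells were plated and held 18 h at 37C/5% CO2, then given compound plus Ro20-1724 and stimulated with TSH at 1.5 ng/mL final. After 30 min at room temperature, cAMP was detected with cAMP-d2/anti-cAMP-cryptate (1 h) by fluorescence.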

The nature of assay [14]: qHTS assay to identify small molecule agonists of the estrogen receptor alpha (ER-alpha) signaling pathway in the presence of an antagonist - cell viability counter screen (AID 1259386).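 Further: series mostly up to about 92 µM; cells exposed to compounds for 22 h at 37 °C before the viability read; nearly all actives have a fitted effect of over 30% in size.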 In short, it runs like this:
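VM7Luc4E2, stripped-serum pre-culture 5 d; 24hr plating; +ICI-182,780 10.0nM final; cpds 15 conc, 22hr, 37C/5% CO2; CellTiter-Fluor added at 21hr, fluorescence 1hr later.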

In assay [15] the target is Estrogen receptor beta (Homo sapiens) (UniProt Q92731). Description: qHTS assay to identify small molecule agonists of the estrogen receptor beta (ER-beta) signaling pathway (AID 1259377; active means well fitted activation curve with a large enough effect in the signal ratio in the repeat runs, not every such curve was filed as active; the % refers to the signal ratio). Summed up: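 Screening used GripTite ER-beta-UAS-bla cells held in 2% charcoal-stripped FBS medium. After overnight (16 hr) compound incubation at 37C, beta-lactamase activity was detected with a FRET substrate by fluorescence.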

Assay [16] deals with Estrogen receptor (Homo sapiens) (UniProt P03372). Nature of the assay: qHTS assay to identify small molecule agonists of the estrogen receptor alpha (ER-alpha) signaling pathway in the presence of an antagonist (AID 1259383; calls by dose curve; further: top concentration of the series differs between compounds; nearly all actives have a fitted effect of over 15% in size). Summed up:
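VM7Luc4E2, endog. ER-alpha + 4×ERE-luc; charcoal-stripped FBS, phenol red-free, 5 d; 24hr plating; +10.0nM ICI-182,780 (final); cpds 15 conc, 22hr, 37C/5% CO2; ONE-Glo luminescence.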
On the % scale 0 is the no-effect control and ±100 the full control effect.

Thyrotropin receptor (Homo sapiens), sequence (P16473 whole entry, looked up): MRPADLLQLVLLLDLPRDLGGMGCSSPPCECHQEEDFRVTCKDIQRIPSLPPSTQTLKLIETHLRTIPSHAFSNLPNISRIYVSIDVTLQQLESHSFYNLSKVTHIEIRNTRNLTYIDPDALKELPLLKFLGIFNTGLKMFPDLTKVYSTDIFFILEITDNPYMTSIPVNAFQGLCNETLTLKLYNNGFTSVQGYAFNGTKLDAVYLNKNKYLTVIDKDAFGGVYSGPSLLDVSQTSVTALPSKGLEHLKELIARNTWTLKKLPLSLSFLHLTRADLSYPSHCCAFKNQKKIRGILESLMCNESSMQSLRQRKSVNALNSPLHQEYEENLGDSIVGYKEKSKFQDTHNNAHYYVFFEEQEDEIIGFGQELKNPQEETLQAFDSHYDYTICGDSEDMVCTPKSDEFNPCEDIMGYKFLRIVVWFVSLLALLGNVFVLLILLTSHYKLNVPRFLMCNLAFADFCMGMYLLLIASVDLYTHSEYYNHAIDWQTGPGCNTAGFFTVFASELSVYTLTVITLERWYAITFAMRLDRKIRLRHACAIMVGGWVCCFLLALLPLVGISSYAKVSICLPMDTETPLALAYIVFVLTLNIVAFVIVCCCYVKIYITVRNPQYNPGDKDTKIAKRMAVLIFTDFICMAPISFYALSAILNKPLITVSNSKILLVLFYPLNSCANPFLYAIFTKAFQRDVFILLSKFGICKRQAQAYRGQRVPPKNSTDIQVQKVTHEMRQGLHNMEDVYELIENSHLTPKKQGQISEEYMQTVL
Estrogen receptor (Homo sapiens), sequence (P03372 whole entry, looked up): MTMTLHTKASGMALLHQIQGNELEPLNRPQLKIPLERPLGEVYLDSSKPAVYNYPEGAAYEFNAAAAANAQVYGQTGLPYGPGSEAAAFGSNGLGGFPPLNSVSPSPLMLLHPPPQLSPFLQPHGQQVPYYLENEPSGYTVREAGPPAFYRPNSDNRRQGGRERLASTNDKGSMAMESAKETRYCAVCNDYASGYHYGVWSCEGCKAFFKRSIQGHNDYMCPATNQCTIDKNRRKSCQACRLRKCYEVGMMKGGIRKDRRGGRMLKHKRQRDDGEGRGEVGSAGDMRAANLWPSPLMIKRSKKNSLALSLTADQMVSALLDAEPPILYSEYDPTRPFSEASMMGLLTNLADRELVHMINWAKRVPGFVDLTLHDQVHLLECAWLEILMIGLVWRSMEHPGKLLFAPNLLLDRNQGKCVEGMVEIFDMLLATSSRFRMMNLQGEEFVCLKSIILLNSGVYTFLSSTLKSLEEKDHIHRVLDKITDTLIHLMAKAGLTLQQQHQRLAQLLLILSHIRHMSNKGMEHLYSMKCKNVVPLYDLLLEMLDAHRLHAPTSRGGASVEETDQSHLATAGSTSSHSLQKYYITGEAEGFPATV

Regarding `O=C(O)CCCCCCC(=O)O`, the Potency entry in [1], in assay [2], in assay [3], in [4], in assay [5] and in assay [6] was “inactive” throughout. The Potency result in assay [7], in assay [8], in [9], in assay [10], in assay [11] and in assay [13] was “inactive” in each case. For the same molecule, the Potency entry in assay [14] was “inactive”. For the same molecule, the outcome in [12] was inactive.

Regarding `CC(C)c1cccc(C(C)C)c1N1C(=O)c2ccc(O)cc2C1=O`, the Potency entry in assay [1], in [2], in assay [3], in assay [5], in [6] and in assay [13] was “inactive” throughout. In addition, the Potency result in [14] is “inactive”. Besides, in assay [7], the Potency was 13.7 µM (active). The outcome in assay [12] was inactive.

Consider `CC(C)(C)c1cc(/C=C2\SC(=N)NC2=O)cc(C(C)(C)C)c1O`, for which the Potency entry in assay [1], in [2], in assay [3], in assay [4], in [5] and in [6] was “inactive” throughout. In addition, the Potency entry in assay [15], in assay [9], in assay [16] and in assay [13] was “inactive” in each case. In [8], the Potency is 21.7 µM (active). In addition, the call in assay [12] was inactive.

In the case of `C=CCCCCCCC=C`, the Potency result in assay [1], in assay [2], in assay [3], in assay [6], in assay [9] and in assay [10] was “inactive” each time. The Potency result in [11] and in assay [14] was “inactive” in each case. Further, the Potency in [7] is 30.7 µM (active).

Take `c1cc2c3c(c1)ccc1cccc(c13)C2`: the Potency result in assay [1], in assay [2], in [4], in assay [5], in [6] and in [15] was “inactive” throughout. The Potency result in [9], in [11] and in assay [14] was “inactive” in each case. Moreover, the call in [12] was inactive.

For the molecule `C=C(C)C(=O)OCCC[Si](Cl)(Cl)Cl`, the Potency entry in assay [1], in [2], in [3], in assay [4], in assay [5] and in assay [6] was “inactive” each time. Moreover, the Potency entry in [15], in assay [8], in assay [9], in assay [10], in [11] and in assay [13] was “inactive” each time. For the same molecule, the Potency result in assay [14] is “inactive”. In addition, the result in assay [12] was inactive.

For `COC(=O)[C@]1(C)CCC[C@@]2(C)[C@H]1CC=C1C=C(C(C)C)CC[C@@H]12`, the Potency entry in assay [1], in assay [2], in [3], in assay [4], in [5] and in assay [6] was “inactive” throughout. Also, the Potency result in [7], in assay [8], in assay [9], in assay [11], in assay [13] and in [14] was “inactive” in each case. The Potency in assay [10] was 68.6 µM (active). In assay [12], the molecule was called inactive.

`CC1=C(/C=C/C(C)=C/C=C/C(C)=C\C=O)C(C)(C)CCC1`: the Potency entry in [1], in assay [2], in assay [6], in [15] and in [13] was “inactive” each time. Moreover, the Potency in assay [7] is 25.8 µM (active); in assay [8], 32.5 µM (active); in assay [10], 41 µM (active). Moreover, in assay [12], the call was inactive.

For the molecule `Cc1occc1SSc1ccoc1C`, the Potency result in assay [1], in assay [2], in [3], in [4], in assay [5] and in [6] was “inactive” throughout. Also, the Potency entry in assay [15], in assay [8], in assay [9], in [11], in assay [13] and in assay [14] was “inactive” each time. Further, the molecule was called inactive in assay [12].

As to `O=C1Nc2ccc(Cl)cc2[C@@](C#CC2CC2)(C(F)(F)F)O1`, the Potency result in [1], in [2], in assay [4], in assay [6], in assay [15] and in assay [9] was “inactive” in each case. Besides, the Potency entry in assay [13] and in assay [14] was “inactive” each time. The Potency in assay [8] was 23.7 µM (active). The outcome in [12] was inactive.

Turning to `S=C(SSSSSSC(=S)N1CCCCC1)N1CCCCC1`, the viability change, negative = cytotoxic in assay [1] is -10.8% [at 19 µM]. Besides, the activity change, negative = inhibition in [2] was -8.72% [at 19 µM]. Moreover, the Potency in assay [4] is 5.35 µM (active); in assay [5], 7.56 µM (active); in assay [8], 13.4 µM (active). Also, in [6], the activity change is -10.5% [at 18.9 µM, stronger effect = higher value]. For the same molecule, the activity change, negative = cytotoxicity in assay [9] was -6.95% [at 19 µM].

Regarding `CCCCCCCCCCCC(=O)N(CC)CC`, the Potency entry in [1], in [2], in assay [3], in assay [4], in [5] and in assay [6] was “inactive” in each case. The Potency entry in [7], in assay [9], in assay [10], in assay [11] and in assay [14] was “inactive” throughout. For the same molecule, in assay [12], the outcome was inactive.

Consider `CC1CCCNC1` (stereo unspecified), for which the Potency entry in assay [1], in [2], in assay [3], in assay [6], in [15] and in assay [9] was “inactive” throughout. For the same molecule, the Potency result in assay [10], in [11], in assay [16], in assay [13] and in [14] was “inactive” in each case. Moreover, the Potency in assay [7] was 26.7 µM (active). Besides, the molecule was classed as inactive in assay [12].

In the case of `CN1[C@@H]2CC[C@@H]1CC(OC(=O)C(CO)c1ccccc1)C2` (stereo partly specified), the Potency entry in assay [1], in [2], in assay [3], in assay [4], in assay [5] and in assay [7] was “inactive” throughout. Besides, the Potency result in [9], in assay [10], in assay [11] and in assay [14] was “inactive” each time.
